GPT2 inhibitor: blocks human glutamate pyruvate transaminase 2; Recombinant GPT2, coupled pyruvate oxidase/HRP Amplex Red fluorescence; Q8TD30; Potency, µM (highest dose often 57.7 µM), usual class: inhibitors; 100,000 compounds, 0.25% hits; also: nearly all actives have a fitted effect of over 60% in size
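Inhibition is scored from Amplex Red fluorescence generated when pyruvate oxidase and HRP act on pyruvate released by GPT2. Reactions contain 10ng/uL enzyme, 250uM a-KG and 2mM L-alanine and run 30 min at room temperature.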
Luciferase inh: Photinus pyralis luciferase inhibition; 76,000 compounds, 2.5% hits; Potency, µM (series often up to 115 µM), actives largely listed as inhibitors; P08659; purified P. pyralis luciferase, luminescence, biochemical; also: nearly all actives have a fitted effect of over 65% in size
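Cell-free enzyme assay, 10nM P. pyralis luciferase, luciferin and ATP each at 10uM. Inhibition profiled over a 6-point titration, read as luminescence.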
NPR1 antag: human Npr1 receptor antagonism; HEK293 hNpr1 GloSensor cGMP, ANP-stimulated luminescence; Potency, µM (highest dose often 46.3 µM), actives largely listed as inhibitors; 76,000 compounds, 1.6% hits; AID 1347048; calls by dose curve; also: nearly all actives have a fitted effect of over 60% in size
Target sequence (P16066 whole entry, looked up): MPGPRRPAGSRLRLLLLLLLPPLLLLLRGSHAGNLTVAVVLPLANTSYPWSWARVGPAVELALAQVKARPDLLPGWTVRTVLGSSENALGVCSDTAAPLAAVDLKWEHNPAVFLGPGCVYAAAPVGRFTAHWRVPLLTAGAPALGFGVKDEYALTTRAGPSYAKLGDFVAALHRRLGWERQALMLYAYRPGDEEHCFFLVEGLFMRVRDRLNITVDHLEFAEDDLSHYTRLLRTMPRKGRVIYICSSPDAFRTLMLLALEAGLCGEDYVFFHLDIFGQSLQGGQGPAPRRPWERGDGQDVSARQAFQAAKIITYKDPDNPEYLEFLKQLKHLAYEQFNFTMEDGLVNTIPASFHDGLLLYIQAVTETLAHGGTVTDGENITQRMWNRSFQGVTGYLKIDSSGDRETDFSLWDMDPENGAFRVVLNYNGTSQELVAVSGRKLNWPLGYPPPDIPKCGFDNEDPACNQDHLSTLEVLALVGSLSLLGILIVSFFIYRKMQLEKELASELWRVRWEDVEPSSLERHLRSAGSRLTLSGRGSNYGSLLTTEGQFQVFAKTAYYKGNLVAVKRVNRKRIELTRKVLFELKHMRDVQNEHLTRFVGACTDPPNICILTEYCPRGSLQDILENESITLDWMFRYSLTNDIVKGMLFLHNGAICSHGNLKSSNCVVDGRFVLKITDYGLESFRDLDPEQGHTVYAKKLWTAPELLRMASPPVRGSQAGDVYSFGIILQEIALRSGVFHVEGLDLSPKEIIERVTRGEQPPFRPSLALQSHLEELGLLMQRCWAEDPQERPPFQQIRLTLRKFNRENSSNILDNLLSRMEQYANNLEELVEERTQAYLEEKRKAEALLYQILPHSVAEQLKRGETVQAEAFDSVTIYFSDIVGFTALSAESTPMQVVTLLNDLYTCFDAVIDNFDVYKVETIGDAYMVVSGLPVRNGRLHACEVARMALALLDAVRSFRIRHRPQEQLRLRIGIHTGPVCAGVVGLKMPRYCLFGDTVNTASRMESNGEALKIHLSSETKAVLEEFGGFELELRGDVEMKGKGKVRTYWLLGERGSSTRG
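Compound pre-incubated 30 min at room temperature on GloSensor-loaded HEK293 cells stably carrying hNpr1 and the pGS-40F cGMP biosensor. Stimulation uses hNppA at 0.1 nM final; luminescence is taken at baseline and 20 min post-agonist.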
3T3 cytotox: cytotoxic compounds in NIH 3T3 cells | NIH 3T3 viability, CellTiter-Glo ATP luminescence, 48-72 h | Potency, µM (series often up to 96.7 µM), most hits filed as inhibitors | 94,000 compounds, 4.3% hits | AID 1345082; also: nearly all actives have a fitted effect of over 55% in size
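Cytotoxicity is measured as loss of cellular ATP: NIH 3T3 cells (400/well) are exposed to compound for 48 or 72 hr at 37 °C, then CellTiter-Glo luminescence is imaged after 10 min at room temperature.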
HEK293 tox: HEK 293 cell cytotoxicity. HEK 293 viability, ATP luminescence (CellTiter-Glo), 48-72 h. Potency, µM (doses to about 115 µM), most hits filed as inhibitors. 94,000 compounds, 6.6% hits; also: nearly all actives have a fitted effect of over 60% in size
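qHTS cytotoxicity; HEK 293, 250 cells/well; compound pinned; 48 or 72 hr, 37 degree Celsius, 5% CO2, 95% humidity; CellTiter-Glo, 10 min RT; luminescence (ATP).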
Numbers stand for hits; . = inactive; ? = inconclusive; / = no result given. Most compounds without a hit are left out; they make up all but 10% or so of the library. Unless noted, calls follow the shape of the dose curve; as a rule, active = well fitted curve in the direction sought with a large enough effect; inconclusive = small, poorly fitted or top-dose-only effect, or another doubt; inactive = no such curve, though single readings can be large; an effect the other way counts as inactive or inconclusive.

SMILES	GPT2 inhibitor	Luciferase inh	NPR1 antag	3T3 cytotox	HEK293 tox
CCNC(=O)N[C@H]1C[C@@H](Cc2cc(COc3ccccc3)on2)C1(C)C	.	.	.	?	89µM
Cc1noc(C)c1-c1cc2c(cc(C)n2C)c(NCCN(C)C)n1	?	.	.	?	?
Cc1noc(C)c1C(=O)N1CCC2(CC1)CN(C(=O)c1ccc(Cl)cc1)CCO2	.	/	/	6.3µM	.
COc1ccc2c(c1)c(CN1CCCC(c3nc(C(C)C)no3)CCNC(=O)CC1)cn2C(C)C (centres undefined)	.	.	.	?	?
CC(C)NC(=O)N1CCCC(c2noc(COc3ccccc3F)n2)C1 (centres undefined)	.	.	.	.	.
COc1ccc(CNC(=O)C2CCN(c3nccc(Nc4ccc(C)cc4)n3)CC2)cc1	.	/	/	28µM	?
O=C(NC1CCN(c2ccnc3ccnn23)C1)c1ccc(Cl)cc1 (centres undefined)	.	/	/	?	10µM
CC1=C[C@@H](CNCc2ccccn2)[C@H](C(C)C)C[C@H]1Cc1nnc(-c2ccc(N(C)C)cc2)o1	.	.	.	?	11µM
COCC1CN(C(C)=O)CC12CCN(Cc1cccc(Br)c1)CC2 (centres undefined)	.	.	.	.	79µM
CC(=O)N1CCN(C(=O)c2ccc3nc(-c4cccc(C)n4)oc3c2)CC1	.	/	/	.	.
CCCC(=O)NC1CCN(c2ccnc3ccnn23)C1 (centres undefined)	.	/	/	.	?
COc1ccc(NC(=O)c2cn3cc(-c4cccc(C(F)(F)F)c4)sc3n2)cc1	.	/	/	.	.
O=C(c1ccc2nnc(Cc3ccco3)n2c1)N1CCOCC1	.	/	/	.	.
O=C(c1cccnc1)N1CCC2(CC1)NCCc1c2[nH]c2ccccc12	.	.	.	.	.
Cn1nc(C(=O)N2CCn3nc(Cc4ccccc4)cc3C2)ccc1=O	.	.	.	.	.
COc1ccc(CC(=O)N2CC(N3C(=O)c4c(c(C)nn4-c4ccccc4)C3C)C2)cc1 (centres undefined)	/	/	/	?	39.8µM
Cn1c(=O)c2nc(/C=C/c3cccc(Cl)c3)n(C)c2n(C)c1=O	.	/	/	/	/
Cc1noc2c(NCCCn3ccnc3)cc(-c3ccccn3)nc12	.	.	.	25.1µM	.
CNC(=O)C1(C)CN(Cc2ccccc2)Cc2ccc(Nc3ccccc3)nc21 (centres undefined)	.	?	?	?	79µM
O=C(NCc1cccs1)c1ccc2nnc(-c3cccc(C(F)(F)F)c3)n2c1	.	/	/	?	?
Cc1ccsc1C(=O)C1CCCN(Cc2cc(F)ccc2-n2cccn2)C1 (centres undefined)	.	.	.	?	39.8µM
COc1ccc(-c2cn3c(n2)CO[C@@H](CNS(C)(=O)=O)C3)cc1	.	56µM	.	.	.
O=C(c1ccsc1)N1CCC2(CC1)NC(=O)N(Cc1ccccc1)C2=O	.	.	.	?	.
CC1=C[C@@H](CNC(=O)COCC(=O)O)[C@H](C(C)C)C[C@H]1Cc1nc2ccc(C)cc2[nH]1	.	.	.	.	.
CN(Cc1cn(-c2ccccc2)nn1)Cc1noc(C2CCC2)n1	.	.	.	.	?
SMILES	GPT2 inhibitor	Luciferase inh	NPR1 antag	3T3 cytotox	HEK293 tox
COc1ccccc1-c1cccc(CN2CCCC(C(=O)Nc3cccc(Cl)c3)C2)c1 (centres undefined)	.	/	/	16µM	25µM
O=c1n(-c2ccncc2)nc2n1CCN(Cc1ccccc1)C2	.	?	.	?	79.4µM
CN1CCC(N2C[C@@H]3C[C@H]2C(=O)N(Cc2ccc(OC(F)(F)F)cc2)c2ccccc2O3)CC1	.	.	.	40µM	?
CC(C)NC(=O)C1CCN(Cc2ccccc2-c2cccnc2)CC1	.	/	/	.	.
Cc1nc(-c2ccc(Cl)cc2)n(CC(=O)Nc2cccc(C(F)(F)F)c2)c(=O)c1CCO	.	.	.	?	39.8µM
O=C(NC1CCCC1)N1CCN(c2nccc(Nc3ccccc3Cl)n2)CC1	.	/	/	?	40µM
Cc1cc(C)cc(-c2ccc(CN3CCCC3C(=O)NCc3ccc(C(F)(F)F)cc3)cc2)c1 (centres undefined)	.	/	/	35µM	40µM
C=C(C)CN(C)C(=O)c1cc(CN2CCC(Cc3ccccc3)CC2)on1	.	.	.	.	89.1µM
CN1CCCCCC(O)c2cc(C(=O)Nc3cccc(OC(F)(F)F)c3)ccc21 (centres undefined)	?	.	?	28µM	25µM
COC1C(=O)N(c2cccc(F)c2)C12CCN(S(=O)(=O)Cc1ccccc1)CC2 (centres undefined)	.	.	.	.	?
Cc1ccc(OCc2nc(C3CCN(C(=O)NCc4ccc(F)cc4)CC3)no2)cc1	.	.	?	.	?
COc1ccc(-c2nc(C(C)C)nc3c2CCN(C(=O)c2cccc(Cl)c2)CC3)cc1	.	.	.	45µM	?
O=C(CC[C@@H]1CNC(=O)[C@@H]2C[C@H](NC(=O)Nc3cccc(Cl)c3)CN12)NCc1cccnc1	.	.	.	.	.
COc1ccc(CNC(=O)[C@@H]2Cc3cn(Cc4cccnc4)c4cccc(c34)[C@H](CC(C)C)N2)cc1	.	.	.	?	35µM
O=C(Cn1nc2c(cc1=O)CCCCC2)NCCn1ccc2c(Cl)cccc21	.	.	.	?	79µM
CCCc1cc(N2CCC(N[C@@H]3CCNC3)CC2)nc(C)n1	.	.	.	.	.
O=C1CCN(S(=O)(=O)c2ccc3c(c2)CCC3)CCCC(C(=O)NCc2ccncc2)CCN1 (centres undefined)	.	.	.	.	.
O=C(NC1CCOCC1)c1ccc2c(c1)C1(CCN(CC3CC3)C1)CN2Cc1ccccc1 (centres undefined)	.	.	.	?	?
CC(C)CCNC(=O)N1CCCC(c2noc(COc3ccccc3)n2)C1 (centres undefined)	.	.	.	?	?
C=CCn1cc2c3c(cccc31)[C@H](CC(C)C)N[C@H](C(=O)NCc1ccccn1)C2	.	.	.	?	50µM
O=C(NCc1ccc(Cl)cc1)c1cn2cc(-c3ccc(F)cc3)sc2n1	.	/	/	?	28µM
O=C(COc1ccccc1)N1CCCC(c2noc(COc3ccccc3)n2)C1 (centres undefined)	.	?	.	?	?
Clc1ccccc1C1(c2ccnc(NCc3ccccc3)n2)CCNCC1	.	.	?	25.1µM	?
COc1ccc(NC(=O)c2cc3c(s2)CN(C2CCCC2)C3)c(C)c1	?	.	.	?	?
